From PubChem BioAssay AID588342 (National Center for Advancing Translational Sciences (NCATS), 2011) come the findings set out here.

The campaign covered roughly 360,000 compounds. About 25,000 (6.9%) were called active. About 9% were inconclusive and are not listed. This is one part of a sample in which actives are shown more often than they occur. A number with no mark means an inactive call. Calls come from the whole dose curve; as a rule, active = well fitted inhibition curve with a large enough effect; inconclusive = small, poorly fitted or top-dose-only effect; inactive = flat fitted curve, though single readings scatter.
Potency is the fitted concentration of half-maximal effect.

This assay deals with Luciferin 4-monooxygenase (Photinus pyralis) (UniProt P08659). The assay is described as follows: qHTS profiling assay for firefly luciferase inhibitor/activator using purifed enzyme and Km concentrations of substrates (counterscreen for miR-21 project).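 For activity change, negative = inhibition: plate controls were vehicle for no effect and reference inhibitor for full effect.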 Note: nearly all actives have a fitted effect of over 55% in size. The conditions noted are these: purified FLuc, luminescence inhibition; series mostly up to 57.5 µM; activity change, negative = inhibition: at the top concentration. The method, boiled down: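 Purified P. pyralis luciferase, 10 nM final, with Km-level 10 uM D-luciferin and 10 uM ATP in 50 mM Tris acetate pH 7.5, 10 mM Mg acetate, 0.01% Tween-20, 0.05% BSA; 6-point qHTS titration about 60 µM downward; luminescence read.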
Chain of Luciferin 4-monooxygenase (Photinus pyralis) (P08659 whole entry, looked up): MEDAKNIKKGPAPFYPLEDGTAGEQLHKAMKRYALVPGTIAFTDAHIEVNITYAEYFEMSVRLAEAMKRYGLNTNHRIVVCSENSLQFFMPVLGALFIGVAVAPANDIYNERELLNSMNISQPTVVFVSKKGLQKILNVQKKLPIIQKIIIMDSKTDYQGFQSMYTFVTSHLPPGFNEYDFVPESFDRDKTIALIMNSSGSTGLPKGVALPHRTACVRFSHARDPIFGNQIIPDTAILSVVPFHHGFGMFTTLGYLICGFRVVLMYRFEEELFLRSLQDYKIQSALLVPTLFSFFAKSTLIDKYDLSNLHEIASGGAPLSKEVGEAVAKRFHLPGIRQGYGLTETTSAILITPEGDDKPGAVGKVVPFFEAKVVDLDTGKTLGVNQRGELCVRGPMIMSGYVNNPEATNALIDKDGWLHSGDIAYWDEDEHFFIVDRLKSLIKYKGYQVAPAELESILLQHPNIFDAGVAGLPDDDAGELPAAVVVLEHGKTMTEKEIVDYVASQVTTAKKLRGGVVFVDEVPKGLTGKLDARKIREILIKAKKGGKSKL
(In general: Quantitative high-throughput screening tests each substance at several concentrations.)
Consider `CCCCCc1ccc(-c2ccc(C(=O)O)cc2)nc1`, for which the Potency is 0.675 µM (active). As for `COc1cccc(CNC(=O)COc2cc(O)c3c(c2)OC(C)(C)CC3=O)c1`, the “activity change, negative = inhibition” value is -10.3%. The same measure, in the same setting: the result for `CN(C)CCn1c(=S)[nH]c2ccc(Cl)cc2c1=O` reads -0.113%. Same read-out and setting: the result for `C(=N/Nc1cc(N2CCOCC2)nc(N2CCOCC2)n1)/c1ccccc1` reads -3.51%. The same measure, in the same setting: for `O=C(NNC(=O)C(O)c1ccccc1)NC1CCCCC1` (configuration not stated) the value was 3.66%. Take `COCCn1c(SCC(=O)Nc2ccc3c(c2)CCC3)nc2ccccc2c1=O`: the “activity change, negative = inhibition” value was 3.78%. On the same count and under the same terms, the result for `O=C(NCCc1c[nH]c2ccccc12)C1CCN(Cc2ccc(Br)cc2)CC1` reads -0.302%; that for `COc1ccc(OC)c(Nc2nc3ccccc3n3cnnc23)c1`, -12.2%; that for `COc1ccc(NC(=O)CSc2nc3ncccc3[nH]2)c(OC)c1`, -0.297%. On the same count and under the same terms, for `CCc1ccc(CNC(=O)c2cc3cc4ccc(OC)cc4nc3o2)cc1` the value was -1.47%; for `Cc1ccc(O)c(NC(=O)COc2cc(C)ccc2C)c1`, -4.48%. Turning to `CC(C)(C)OC(=O)N/N=C/c1ccc(C(=O)O)cc1`, the Potency was 19 µM (active). As to `Cc1ccc(O)c(NC(=O)c2cc(-c3ccc(F)cc3)no2)c1`, the “activity change, negative = inhibition” value is -8.31%. The same measure, in the same setting: the result for `CCS(=O)(=O)N1Cc2ccccc2CC1C(=O)Nc1ccc(OC)cc1OC` (configuration not stated) reads 3.71%. On to `O=C(N/N=C/c1c[nH]c2ccccc12)c1cc2ccccc2o1`, for which the Potency was 13.5 µM (active).

In the case of `O=C(COC(=O)C1CCCCC1)Nc1ccc([N+](=O)[O-])cc1`, the Potency was 16.9 µM (active). In the case of `Fc1cccc(-n2ncc3c2ncn2nc(-c4ccccc4Cl)nc32)c1`, the “activity change, negative = inhibition” value was -1.28%. The same measure, in the same setting: the result for `Cc1onc(C(=O)NN)c1-c1csc(COc2ccccc2)n1` reads -4.18%. The same measure, in the same setting: for `Cc1ccc(Cl)cc1N1CCN(C(=O)c2cnc3c(-c4ccc(F)cc4)c(C)nn3c2C)CC1` the value was 0.594%. Still for that read-out and setting: the result for `CC(=O)Nc1ccc(S(=O)(=O)N2CCN(c3ccc([N+](=O)[O-])c(NCCN4CCOCC4)c3)CC2)cc1` reads 2.44%. Regarding `C/C(=N\NC(=O)CCn1nc(C)cc1C)C(C)(C)C`, the “activity change, negative = inhibition” value was -0.213%.

As to `CC1CCCCC12NC(=O)N(CC(=O)Nc1ccc(S(=O)(=O)Nc3ncccn3)cc1)C2=O` (configuration not stated), the “activity change, negative = inhibition” value was 0.431%. With `C=CCn1c(SCC(=O)NC(=O)Cc2ccccc2)nc2ccccc2c1=O`, the “activity change, negative = inhibition” value was 2.08%.

Take `O=C(/C=C/Nc1ccccc1)c1cnc(-c2ccccc2)s1`: the “activity change, negative = inhibition” value is -5.04%. Take `COc1ccc(C(=O)CC(=O)c2ccc(C)cc2)c(O)c1`: the Potency is 21.3 µM (active). As to `CCOc1cccc(NC(=O)c2ccc(F)c(S(=O)(=O)N(CC)c3cccc(C)c3)c2)c1`, the “activity change, negative = inhibition” value was -8.56%.

With `COc1ccc(-c2ocnc2C(=O)Nc2ccc3c(c2)CCC3)cc1`, the Potency is 7.57 µM (active). `CN(c1ccccc1)S(=O)(=O)c1ccc(Cl)c(C(=O)NCCc2c[nH]c3ccccc23)c1`: the “activity change, negative = inhibition” value was 1.57%. Still for that read-out and setting: the result for `O=C(NCCC1=CCCCC1)C1CCN(Cc2cnn(-c3ccccc3)c2-n2cccc2)CC1` reads 0.886%. Turning to `Cc1ccc(C(=O)CNc2ccc(F)cc2)cc1`, the Potency was 4.78 µM (active). Regarding `O=C(CN1CCCCCC1)Nc1ccc(Br)cc1Br`, the Potency was 16.9 µM (active).

In the case of `Cc1ccc(CCNC(=O)c2nnc(Cc3cccc(F)c3)o2)cc1`, the “activity change, negative = inhibition” value is -1.77%. Same read-out and setting: for `Cn1c2c(c(=O)n(C)c1=O)C(c1cccc([N+](=O)[O-])c1)Nc1ccccc1O2` (configuration not stated) the value was 9.28%; for `CCN1CCc2nc3sc(C(=O)Nc4ccccc4OC(F)(F)F)c(N)c3cc2C1`, 0.475%.

With `CCOC(=O)Cc1ccc(NC(=O)Nc2c[nH]c(=O)[nH]c2=O)cc1`, the “activity change, negative = inhibition” value was -6.71%. Still for that read-out and setting: for `Cc1ccc(NC(=O)C(Cc2ccccc2)NS(=O)(=O)c2ccc3c(c2)oc(=O)n3C)cc1C` (configuration not stated) the value was 0.393%. For the compound `CCOc1ccc(OCC)c(NS(=O)(=O)c2ccc3[nH]c(=O)ccc3c2)c1`, the “activity change, negative = inhibition” value is -2.85%. For `Cc1oc2ccc(O)c(CN3CCOCC3)c2c1C(=O)Nc1cccc(Cl)c1C`, the “activity change, negative = inhibition” value is -1.52%. Same read-out and setting: for `CC(=O)N1c2ccccc2CC1C(=O)N1CCN(c2ccc(F)cc2)CC1` (configuration not stated) the value was -0.433%. The same measure, in the same setting: for `COCCN(C(=O)CCC(=O)Nc1nccs1)C(C(=O)NCCC(C)C)c1ccc(F)cc1` (configuration not stated) the value was -0.256%. `c1ccc(-c2csc(N3CCc4ccccc4C3)n2)cc1`: the Potency was 12 µM (active). Consider `O=C(Nc1nc2cc3c(cc2s1)OCCO3)c1cccc(S(=O)(=O)N2CCOCC2)c1`, for which the Potency is 7.57 µM (active). As for `COc1ccc(/C=C2/SC(=O)N(CCCCCC(=O)Nc3ccccc3C(=O)O)C2=S)cc1`, the Potency was 16.9 µM (active). In the case of `Cc1ccc(S(=O)(=O)N(Cc2nc(-c3ccc(Cl)cc3)no2)C2CCCCC2)cc1`, the “activity change, negative = inhibition” value is 1.23%. Still for that read-out and setting: the result for `Cc1ccccc1NC(=O)Cc1nc(COC(=O)c2ccc(C(F)(F)F)cc2)cs1` reads 3.93%; that for `Cc1ccc(CN2C(=O)SC(Nc3ccccc3)C2=O)cc1` (configuration not stated), -11.1%; that for `CC(C)CNC(=O)C(=O)NCc1ccccc1`, 0.285%. Regarding `O=C(Cc1nc2ccccc2[nH]c1=O)c1ccc(Cl)cc1`, the Potency was 0.757 µM (active). As for `CC(=O)Nc1ccc(NC(=O)COc2ccc(-c3ccccc3)cc2)cc1`, the “activity change, negative = inhibition” value was -2.67%. As to `CCc1nnc(NC(=O)Cc2cccs2)s1`, the “activity change, negative = inhibition” value was -1.84%. Take `COc1ccc2c(c1)CCc1c(C(=O)Nc3cc(C)ccc3O)noc1-2`: the “activity change, negative = inhibition” value was -14.2%. As to `COc1ccc(-c2nnc3n2CCCCC3)cc1`, the “activity change, negative = inhibition” value was 0.399%. With `CCOC(=O)c1c(C)nc2c(c1C)c(=O)oc1ccccc12`, the Potency was 16.9 µM (active). Regarding `COc1ccc(NC(=O)c2ccc(OC)cc2)cc1`, the Potency is 4.78 µM (active).

For the compound `Cc1nnc(N2CCCC(C(=O)NCCN(C)C)C2)c2nn(-c3ccccc3)c(C)c12` (configuration not stated), the “activity change, negative = inhibition” value is -2.09%.

For the compound `CCc1cc(C(c2ccccc2OC)N2CCOCC2)c(NC(=O)c2ccccc2)s1` (configuration not stated), the “activity change, negative = inhibition” value is -1.35%. On the same count and under the same terms, for `Cc1cccc(-c2nc(CS(=O)CC(=O)NC(C)CCc3ccccc3)c(C)o2)c1` (configuration not stated) the value was -2.47%. The same measure, in the same setting: the result for `CCCCCN1CC(O)=C(c2ccccc2)C1=N` reads 5.48%. As to `Cc1ccc(S(=O)(=O)Cc2cc(-c3ccc(Cl)cc3)no2)cc1`, the “activity change, negative = inhibition” value is -13%. For `O=C(Cn1c(=O)sc2ccccc21)Nc1nc2c(s1)CCCC2`, the “activity change, negative = inhibition” value was -4.24%. On the same count and under the same terms, the result for `CCCNC(=O)CCC(=O)N1Cc2ccccc2Oc2ncccc21` reads -0.325%; that for `Nc1ncc(S(=O)(=O)Nc2ccc(OC(F)(F)F)cc2)cn1`, -18.2%. Still for that read-out and setting: for `CCOc1ccc(N(CC)C(=O)c2cc3c(=O)oc4ccccc4c3s2)cc1` the value was -1.93%. The same measure, in the same setting: the result for `COc1cc(OC)c(NC(=O)c2cnc(N3CCCC3)nc2C)cc1Cl` reads 2.64%. For the compound `CC(=O)C1=C(C)NC(=O)NC1c1cc(Br)ccc1OCC#N` (configuration not stated), the “activity change, negative = inhibition” value is 1.51%. For the compound `COC(=O)c1scc(-c2ccc(C)cc2)c1S(=O)(=O)Nc1cc(Cl)c(OC)cc1OC`, the “activity change, negative = inhibition” value was -2.24%. Same read-out and setting: the result for `O=C(CCN1C(=O)C2C3CCC(C3)C2C1=O)Nc1ccc(Cl)cc1Cl` (configuration not stated) reads -0.123%.
